FMDV inh – High Throughput Screening for Foot and Mouth Disease Virus Antivirals; FMDV antiviral cell-based qHTS; Potency, µM (series often up to 57.9 µM), actives largely listed as inhibitors; 1.2% of 410,000 active; AID 1159524, 2015; calls by dose curve; tested in HEK293T cells; note: read-out not given here; nearly all actives have a fitted effect of over 45% in size
AMA1-RON2 inh – qHTS for Inhibitors of AMA1-RON; Towards Development of Antimalarial Drug Lead: Primary Screen. AlphaScreen AMA1-biotinylated RON2 peptide binding. Potency, µM (highest dose often 58.2 µM), usual class: inhibitors. 0.2% of 360,000 active. AID 720542, 2013; note: nearly all actives have a fitted effect of over 45% in size
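AMA1 (3D7) with his tag at 25 nM final met compounds first, then biotinylated RON2 peptide at 25 nM; detection used donor plus acceptor beads, 10 µg/mL apiece, read by AlphaScreen after 30 min at room temperature.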
AmpC detergent – qHTS Inhibitors of AmpC Beta-Lactamase (assay with detergent) | P00811 | AmpC hydrolysis of nitrocefin, absorbance 480 nm, 0.01% Triton | Potency, µM (series often up to 114 µM), most hits filed as inhibitors | 0.041% of 370,000 active | AID 485294, 2010; note: nearly all actives have a fitted effect of over 25% in size
Target sequence (P00811 whole entry, looked up): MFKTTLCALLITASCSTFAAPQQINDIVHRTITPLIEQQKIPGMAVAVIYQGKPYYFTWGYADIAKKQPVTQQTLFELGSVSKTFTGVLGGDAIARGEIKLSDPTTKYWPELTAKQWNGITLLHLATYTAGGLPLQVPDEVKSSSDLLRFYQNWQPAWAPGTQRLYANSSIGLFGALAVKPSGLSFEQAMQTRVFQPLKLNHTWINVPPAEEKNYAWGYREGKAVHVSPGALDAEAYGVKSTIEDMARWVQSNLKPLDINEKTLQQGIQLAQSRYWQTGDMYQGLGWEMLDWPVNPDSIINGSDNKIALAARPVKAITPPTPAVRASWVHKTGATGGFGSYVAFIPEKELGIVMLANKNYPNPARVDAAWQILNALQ
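20 mM phosphate pH 7.0 + 0.01% (detergent screen) or 0.0001% Triton X-100; 5.3 nM AmpC reagent; cpd preinc 15 min RT; nitrocefin (800 uM stock) to start; A480 q20 s × 4 min; Activity was normalised to no-enzyme and no-compound control wells.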
Sm TGR inh – qHTS Assay for the Inhibitors of Schistosoma Mansoni Peroxiredoxins; Schistosoma mansoni thioredoxin glutathione reductase (TGR), Q962Y6; purified TGR, DTNB reduction, TNB absorbance 405 nm; Potency, µM (series often up to 114 µM), most hits filed as inhibitors; 3% of 360,000 active; AID 485364, 2010; note: nearly all actives have a fitted effect of over 60% in size
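TGR 20 nM + NADPH 100 uM (dispensed conc.), cpd preinc 15 min RT; start with NADPH (500 uM addition) then DTNB (15 mM addition). Kinetic TNB absorbance, 405 nm filter. Four-parameter Hill fit across titration.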
AmpC no deterg – qHTS Inhibitors of AmpC Beta-Lactamase (assay without detergent). Potency, µM (series often up to 57.1 µM), most hits filed as inhibitors. AmpC nitrocefin hydrolysis, absorbance 480 nm, 0.0001% Triton. 0.52% of 330,000 active; note: nearly all actives have a fitted effect of over 20% in size
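20 mM phosphate pH 7.0 + 0.01% (detergent screen) or 0.0001% Triton X-100; 5.3 nM AmpC reagent; cpd preinc 15 min RT; nitrocefin (800 uM stock) to start; A480 q20 s × 4 min; Activity was normalised to no-enzyme and no-compound control wells.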
Large screens that a line does not name were inactive. The list is not random: actives were taken first. Their share in the collection is about 4.1%. Unless noted, calls come from the whole dose curve; as a rule, active = well fitted curve in the direction sought with a large enough effect; inconclusive = small, poorly fitted or top-dose-only effect, or another doubt; inactive = no such curve, though single readings can be large; an effect the other way counts as inactive or inconclusive.

CC(=O)c1cc(-c2ccccc2)n(CC(=O)Nc2ccc(C)c(C)c2)c1C	FMDV inh inconclusive, AmpC no deterg 11µM
O=C1N=c2ccccc2=C1c1sc(NS(=O)(=O)c2ccccc2)nc1O	none
CCOc1ccccc1N1CCN(C(=O)c2cc(S(=O)(=O)N3CCCCC3)ccc2C)CC1	FMDV inh inconclusive
COC(=O)CCCCCN1C(=O)NC(c2ccccc2)C(C(=O)OCc2ccccc2)=C1C (stereo not given)	FMDV inh 28µM
C=CCSc1nc2ccccc2n1C(=O)/C=C/c1ccc(OC)c(OC)c1	FMDV inh inconclusive
OCCCc1nc2n(n1)C(c1ccccc1)C=C(c1ccc(F)cc1)N2 (stereo not given)	Sm TGR inh 20µM
CCOC(=O)/C(=C\c1ccc(Cl)cc1)c1nc2sc(C)c(C)c2c(=O)[nH]1	FMDV inh 10µM, Sm TGR inh inconclusive
CCc1sc(Nc2cccc(C)c2C)nc1-c1cc2cccc(OC)c2oc1=O	none (no result: AMA1-RON2 inh, AmpC no deterg)
COC(=O)c1c(OCc2ccccn2)cc(=O)n2c1CCN(Cc1ccc3c(c1)CCCN3C)CC2	none (no result: AMA1-RON2 inh, AmpC detergent, Sm TGR inh, AmpC no deterg)
CC1CCCCN1C(=O)CCc1nnc(Cc2c[nH]c3ccccc23)o1 (stereo not given)	Sm TGR inh 35µM
O=C1c2ccccc2N2C(=O)c3ccccc3C2N1O (stereo not given)	none
Cc1nc(=O)c(-c2ccccc2)c(C)n1-c1cccc(C(=O)O)c1	AmpC detergent inconclusive
CS(=O)(=O)Nc1cccc(C2=NN(S(=O)(=O)c3ccccc3)C(c3ccco3)C2)c1 (stereo not given)	Sm TGR inh 20µM
CO[C@H]1[C@H](NC(=O)c2ccsc2)c2ccccc2C12CCN(Cc1ccc3c(c1)OCO3)CC2	none (no result: AMA1-RON2 inh, AmpC detergent, Sm TGR inh, AmpC no deterg)
COc1cccc(OCc2cc(C3Nc4ccccc4C(=O)N3Cc3ccco3)ccc2OC)c1 (stereo not given)	Sm TGR inh 18µM
CCN(CC)S(=O)(=O)c1ccc(OC)c(NC(=O)/C=C/c2ccco2)c1	Sm TGR inh 3.2µM
O=C(Nc1ccc2c(c1)nc1n2CCN(Cc2ccccc2)C1)NC1CCCCC1	Sm TGR inh inconclusive
O=C1C=CC(=O)N1CCCCCCN1C(=O)C=CC1=O	FMDV inh 40µM, AmpC detergent inconclusive
CC(=O)N1c2ccccc2CC1C(=O)NCc1cccc(Cl)c1 (stereo not given)	none (no result: AMA1-RON2 inh, AmpC no deterg)
CC(=O)N1N=C(c2ccc(Cl)cc2)CC1c1ccco1 (stereo not given)	none
C=CCSc1nc2ccccc2n1C(=O)/C=C/c1cc(OC)c(OC)c(OC)c1	FMDV inh 8.9µM
O=C1c2ccccc2N2C(=O)c3ccccc3C2N1Cc1ccco1 (stereo not given)	Sm TGR inh 14µM
O=[N+]([O-])c1ccccc1S(=O)c1ccccc1[N+](=O)[O-]	none (no result: AmpC detergent, Sm TGR inh, AmpC no deterg)
CC1CCCC(NC(=O)CSC2CCCCC2)C1C (stereo not given)	none
Clc1ccc(-c2nn3c(-c4ccccc4)nnc3s2)cc1	none
CCCCn1c(CCC(=O)O)ccc1-c1cccs1	AmpC detergent inconclusive, Sm TGR inh 8.9µM
COCC(C)n1c(COc2ccccc2F)nnc1SCC(=O)Nc1oc(C)c2c(C)n[nH]c(=O)c12 (stereo not given)	Sm TGR inh 25µM
CCOc1ccccc1N1CCN(C(=O)c2ccc(Cl)c(S(=O)(=O)N3CCCCC3)c2)CC1	FMDV inh 32µM
CCc1nc(SCC(=O)Nc2ccc(NC(C)=O)cc2)n[nH]1	none (no result: AMA1-RON2 inh, AmpC no deterg)
Fc1ccc(Nc2nc(-c3cccc(Cl)c3)c3c(n2)-c2ccccc2OC3)cc1	none (no result: AMA1-RON2 inh, AmpC no deterg)
O=C(c1ccc(CSc2nc3ccncc3n2Cc2ccccc2F)cc1)N1CCCCC1	none (no result: AMA1-RON2 inh, AmpC no deterg)

Screening results: PubChem, National Center for Advancing Translational Sciences (NCATS)
